High-throughput results as filed in PubChem BioAssay.
This is a sample that favours compounds with a hit; in the whole collection about 2.4% have one here.
Pol eta inh = inhibitors of human DNA polymerase eta. Potency, µM (doses to about 114 µM), usual class: inhibitors. recombinant Pol eta, fluorescent DNA replication assay. Q9Y253. AID 588591. 1.2% of 390,000 active
Target sequence (Q9Y253 whole entry, looked up): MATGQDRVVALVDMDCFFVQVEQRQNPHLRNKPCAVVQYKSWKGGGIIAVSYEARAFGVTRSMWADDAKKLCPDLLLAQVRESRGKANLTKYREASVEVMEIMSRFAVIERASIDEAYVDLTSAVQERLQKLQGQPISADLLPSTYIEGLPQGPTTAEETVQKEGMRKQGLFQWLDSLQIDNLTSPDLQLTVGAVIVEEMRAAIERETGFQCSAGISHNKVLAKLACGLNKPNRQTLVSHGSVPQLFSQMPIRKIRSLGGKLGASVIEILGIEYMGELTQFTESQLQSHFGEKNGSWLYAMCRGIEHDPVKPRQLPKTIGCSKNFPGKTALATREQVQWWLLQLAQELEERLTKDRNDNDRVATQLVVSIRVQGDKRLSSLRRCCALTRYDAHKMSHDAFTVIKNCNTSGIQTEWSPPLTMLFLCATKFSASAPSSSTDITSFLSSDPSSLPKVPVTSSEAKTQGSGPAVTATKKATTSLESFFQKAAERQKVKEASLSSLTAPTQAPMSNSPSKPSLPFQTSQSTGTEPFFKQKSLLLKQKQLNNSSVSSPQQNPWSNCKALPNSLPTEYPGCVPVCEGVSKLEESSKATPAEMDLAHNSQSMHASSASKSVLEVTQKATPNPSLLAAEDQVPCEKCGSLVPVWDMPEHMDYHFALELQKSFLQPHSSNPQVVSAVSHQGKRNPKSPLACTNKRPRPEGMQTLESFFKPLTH
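Pol eta (10 nM) was preincubated with compounds for 15 min at room temperature, after which fluorescent replication substrate (50 nM final) was added to start the reaction. Fluorescence was read kinetically at 0 and 10 min.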
Pol iota inh = blocks human DNA polymerase iota activity. Pol iota fluorescent replication assay, 10 min. AID 588590. Q9UNA4. 1% of 390,000 active. Potency, µM (series often up to 115 µM), hits mostly inhibitors
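Fluorescent replication assay read twice, at 0 min and 10 min after adding 50 nM (final) substrate. Enzyme (10 nM) and compounds were first incubated 15 min at room temperature; enzyme-free buffer wells were negative controls.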
Pol beta inh = inhibitors of human DNA polymerase beta; Pol beta primer extension/strand displacement, fluorescence kinetic; Potency, µM (titrated, usually from 114 µM), most hits filed as inhibitors; 1.3% of 340,000 active; AID 485314
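Kinetic readout of DNA synthesis with strand displacement by Pol beta. Compound and 10 nM enzyme sit 15 min at room temperature; 50 nM substrate starts the reaction, read immediately and at 10 min.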
Pol kappa inh = blocks human DNA polymerase kappa activity; Potency, µM (highest dose often 107 µM), most hits filed as inhibitors; AID 588579; purified Pol kappa, fluorescent DNA synthesis assay, 10 min; Q9UBT6; 0.53% of 400,000 active
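50 nM final substrate added after 15 min RT preincubation of 10 nM Pol kappa with compound; fluorescence read at 0 and 10 min.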
KAT2A inh = blocks human GCN5L2 histone acetyltransferase; Q92830; AID 504327; GCN5L2 HAT assay, ThioGlo1 CoA-SH fluorescence; 0.21% of 390,000 active; Potency, µM (highest dose often 58.9 µM), most hits filed as inhibitors
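qHTS, 1536-well. 20nM enzyme, pH 7.5 HEPES/EDTA/Tween-20 buffer; 15 min compound preinc., RT. Start: 75uM H3(1-25), 70uM AcCoA, 50uM ThioGlo1. Read Ex340/Em540 at t=0 (autofluorescence flag) and t=20 min.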
GLS inh = blocks human kidney-isoform glutaminase activity | O94925 | GLS enzymatic activity, qHTS titration | Potency, µM (titrated, usually from 45.5 µM), most hits filed as inhibitors | 0.21% of 410,000 active | AID 624170
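Glutamate formation by hKGA was monitored fluorometrically using coupled glutamate oxidase, HRP and Amplex Red. Substrate was added as 1 mM L-glutamine solution; incubation was 30 min at RT after an initial read.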
Each line names hits and unclear results; the compound was inactive in the other large screens. Calls follow the shape of the dose curve; as a rule, active = well fitted inhibition curve with a large enough effect; inconclusive = small, poorly fitted or top-dose-only effect, or another doubt; inactive = no such curve, though single readings can be large or run the other way.

O=C(CCCN1C(=O)/C(=C/c2ccc3c(c2)OCO3)SC1=S)Nc1ccc(C(=O)O)cc1	Pol eta inh 89µM
CC(=O)Nc1ccc(Nc2nc3ccc(C)cc3n3nnnc23)cc1	none
Cc1ccc(-c2n[nH]c3c2C(c2ccccc2Cl)N(c2ccc(C(=O)O)cc2)C3=O)cc1 (stereo unspecified)	Pol eta inh inconclusive, Pol iota inh inconclusive, GLS inh 7.1µM
Cc1onc(-c2ccccc2)c1C(=O)N[C@@H]1C(=O)N2[C@@H](C(=O)O)C(C)(C)S[C@@H]12	none (no result: Pol eta inh, Pol iota inh, Pol beta inh, Pol kappa inh, KAT2A inh)
CCOc1ccc(-c2nnc(SCc3nc4ccccc4[nH]3)n2N)cc1	Pol iota inh inconclusive, Pol beta inh 50.1µM
CCc1ccccc1N1CC(c2nc3ccccc3n2CCOc2ccc(Cl)c(C)c2)CC1=O (stereo unspecified)	Pol eta inh inconclusive
O=S(=O)(c1ccc(Br)cc1)c1nc(-c2ccco2)oc1SCc1ccccc1Cl	Pol iota inh 79µM, Pol kappa inh inconclusive
CN(C)c1ccc(/C=C/c2ccnc3ccc(Cl)cc23)cc1	none (no result: Pol eta inh, Pol beta inh, KAT2A inh, GLS inh)
Cc1cccc(N=C2NC(=O)S/C2=C\c2ccco2)c1	Pol eta inh inconclusive, Pol iota inh 35µM, Pol beta inh inconclusive, Pol kappa inh 79µM
S=c1[nH]nc(-c2ccc(Cl)cc2)n1/N=C/c1ccco1	none
CC(C)CC(CSc1ccc(Br)cc1)N1CCN(CCc2ccccc2)CCC1=O (stereo unspecified)	none (no result: Pol eta inh, Pol beta inh, KAT2A inh, GLS inh)
Cc1cc2c(c(=O)o1)C(c1ccc([N+](=O)[O-])o1)C(C#N)=C(N)O2 (stereo unspecified)	Pol iota inh 20µM, Pol beta inh inconclusive, Pol kappa inh 79.4µM
CN(C)c1ccc(/C=C/c2cc[n+](C)c3ccc4ccccc4c23)cc1	none (no result: Pol eta inh, Pol beta inh, KAT2A inh, GLS inh)
Cc1ccc(NC(=O)CCn2c(=O)c3cccn3c3ccccc32)c(C)c1	Pol iota inh 89.1µM
COc1ccc(C)cc1NC(=O)C1CCCN(c2ncnc3onc(C)c23)C1 (stereo unspecified)	none
CCOC(=O)C1CCCN(c2ncnc3c2nnn3C)C1 (stereo unspecified)	none
Cn1c2ccccc2c2cc(/C=N/NC(=O)c3ccc(N)cc3)ccc21	Pol eta inh inconclusive, Pol iota inh inconclusive, Pol beta inh 10µM, Pol kappa inh inconclusive
COc1cc(O)c2c(c1)C(=O)c1cc(C)cc(O)c1C2=O	Pol kappa inh inconclusive (no result: Pol eta inh, Pol iota inh, Pol beta inh, GLS inh)
CC1(C)CCC2=C(O1)c1ccccc1C(=O)C2=O	Pol eta inh 22µM, Pol iota inh 7.9µM (no result: GLS inh)
COc1ccccc1CNC(=O)c1cc(S(=O)(=O)N2CCN(c3ccccc3)CC2)ccc1Cl	Pol iota inh 89.1µM, Pol kappa inh inconclusive (no result: Pol beta inh, KAT2A inh)
COc1ccc(CNC(=O)c2cc3c(s2)-c2c(C)cccc2OC3)cc1	Pol iota inh inconclusive, Pol beta inh 14µM
S=c1ncc2n[nH]nc2[nH]1	none (no result: Pol eta inh, Pol beta inh, KAT2A inh, GLS inh)
O=C(O)CSCC(=O)NC1CCSC1=O (stereo unspecified)	none (no result: Pol eta inh, Pol iota inh, Pol beta inh, Pol kappa inh, KAT2A inh)
Cc1nc(SCC(=O)c2ccccc2)c(C#N)c(-c2ccco2)c1C(=O)NCc1ccco1	Pol eta inh 20µM, Pol iota inh inconclusive, Pol kappa inh inconclusive
COc1ccc(CNC(=O)C2CCN(S(=O)(=O)c3ccc4nc5c(c(C(=O)O)c4c3)CC(C)CC5)CC2)cc1 (stereo unspecified)	Pol eta inh inconclusive, Pol iota inh 89.1µM, Pol beta inh inconclusive
Cc1cccc(CNC(=O)CCCN2C(=O)CCn3nc(-c4cn(C)c5ccccc45)cc32)c1	none
O=c1oc(-c2ccccc2)nc2sc3c(c12)CCC3	Pol eta inh inconclusive, Pol iota inh inconclusive, Pol beta inh 11.2µM, Pol kappa inh 79.4µM, KAT2A inh inconclusive
C/C=C(\C)C(=O)NCCN1C2=NC[C@H](C)N2C[C@@H]1Cc1ccc(OC)cc1	none
O=C(Nc1nccs1)c1ccc(Br)o1	none
C#CC1(OC(C)=O)CCC2C3CCC4=CC(OC(C)=O)CCC4C3CCC21C (stereo unspecified)	none (no result: Pol eta inh, Pol iota inh, Pol beta inh, Pol kappa inh, KAT2A inh)
Cc1ccc(-c2csc3ncnc(Sc4nnnn4C4CC4)c23)cc1	none (no result: Pol eta inh, Pol beta inh, KAT2A inh, GLS inh)
CSc1ccccc1C(=O)Nc1nc2ccccc2[nH]1	none
CCOC(=O)CN1C(=N)N(c2nc(NC(C)C)nc(OC)n2)CC1=O	Pol iota inh 79.4µM
Cn1c(N2CCC(C(N)=O)CC2)nc2c1c(=O)n(Cc1ccc(Br)cc1)c(=O)n2C	GLS inh 13µM (no result: Pol beta inh, KAT2A inh)
CCOC(=O)c1sc(NC(=O)C2CC=CCC2C(=O)O)nc1C (stereo unspecified)	Pol eta inh 79µM, Pol iota inh inconclusive, Pol beta inh 45µM
Nc1sc2c(c1C(=O)NC1CCS(=O)(=O)C1)CCC2 (stereo unspecified)	Pol eta inh 18µM, Pol iota inh inconclusive
Cc1ccc(/C=[N+](\[O-])c2ccc(N(C)C)cc2)c2nsnc12	Pol iota inh 50.1µM, Pol beta inh inconclusive, GLS inh inconclusive
COc1ccc2[nH]c(=O)c(CN(Cc3nnnn3Cc3ccco3)C3CCCCC3)cc2c1	Pol iota inh 20µM, Pol beta inh 28.2µM, Pol kappa inh 35.5µM, GLS inh inconclusive
Cc1cc(C)c(S(=O)(=O)Nc2ccc(O)cc2)cc1C	none
COc1cccc(C2CC(=O)N3CN(c4ccccc4F)CSC3=C2C#N)c1 (stereo unspecified)	KAT2A inh 15.8µM
O=C(Oc1cc(=O)oc2c1c(=O)n1c3c(cccc23)CC1)c1ccccc1	Pol iota inh inconclusive, Pol beta inh 39.8µM
CCOC(=O)/C=C1\CN(Cc2ccc(OC)cc2)S(=O)(=O)c2ccc(C(F)(F)F)cc21	Pol iota inh inconclusive (no result: Pol eta inh, Pol beta inh, KAT2A inh, GLS inh)
Fc1ccc(/C=N/Nc2nccnc2Cl)cc1	none
C=C1C=C(C)n2ncc(C(=O)Nc3ccc(F)cc3F)c2N1	none (no result: Pol eta inh, Pol beta inh, KAT2A inh, GLS inh)
CCOc1ccc2nc(NC(=O)c3nc(SCc4ccccc4C)ncc3Cl)sc2c1	none
O=c1c2cc3c(cc2n(Cc2cccc(F)c2)c(=O)n1Cc1nc(-c2ccccc2)no1)OCO3	none
Cc1ccc(CN2CCN(C3CCN(S(=O)(=O)c4ccc(C)cc4)CC3)C(=O)C2=O)cc1	none
Cc1cc(C=O)cc(C)c1[N+](=O)[O-]	none (no result: Pol eta inh, Pol beta inh, KAT2A inh, GLS inh)
COc1ccc(CC(=O)N/N=C/c2ccc(-c3ccc(F)cc3)o2)cc1OC	none
O=C(Cn1ncc2c([nH]c3ccccc32)c1=O)Nc1cc(F)ccc1F	none
CC(C)(C)c1cc(CCC(=O)NCCc2ccccn2)cc(C(C)(C)C)c1O	GLS inh 10µM
CCc1ccc(/C=C2\SC(=S)N(CCCC(=O)Nc3ccccc3C(=O)O)C2=O)cc1	Pol eta inh inconclusive, Pol iota inh 71µM, Pol beta inh inconclusive, KAT2A inh inconclusive
COc1ccc(/C=N/Nc2ncc(-c3ccccc3)cn2)c(OC)c1	Pol iota inh 25.1µM, Pol beta inh inconclusive
O=c1c2ccccc2nc(/C=C/c2ccc([N+](=O)[O-])o2)n1CCCO	Pol eta inh 16µM, Pol beta inh inconclusive
